This passage reports outcome and AC50 results from PubChem BioAssay (EPA / NIEHS).

Usually AC50 stands for the concentration giving half of the maximal activity seen.

Assay [1] can be described thus: ATG_CRE_CIS: Attagene CIS-FACTORIAL HepG2 Assay for human cAMP Responsive Element (CRE) binding protein 3 (AID 2282926). As to conditions: HepG2 CRE cis-reporter, Attagene multiplexed mRNA; actives raise or lower the signal. Summed up:
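Transfected HepG2 were treated for 24 hours, then RNA was extracted and reporter cDNA amplified with sequence-specific primers. Labelled fragments were separated by capillary electrophoresis, and the CRE signal was fitted bidirectionally with DMSO as baseline.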

In assay [2] the target is CCAAT/enhancer-binding protein beta (Homo sapiens) (UniProt P17676). Nature of the assay: ATG_C_EBP_CIS: Attagene CIS-FACTORIAL HepG2 Assay for human CCAAT/Enhancer Binding Protein (C/EBP) beta (AID 2282927). As to conditions: HepG2 Attagene cis-factorial transcription factor reporter; actives raise or lower the signal. Summed up: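 RT-PCR/capillary electrophoresis fluorescence of reporter mRNA, 24 h post-dose, in HepG2 cells carrying transfected cis-promoter reporter units. Bidirectional curve fitting against DMSO baseline captures gain or loss of signal.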

Assay [3] is described as follows: ATG_CMV_CIS: Attagene CIS-FACTORIAL HepG2 Assay for human CMV (Internal Marker) (AID 2282928).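 Note: endpoint acts as a background internal control marker rather than a target.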 As to conditions: HepG2 CMV promoter reporter, transcription factor profiling; actives raise or lower the signal. In outline:
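CMV internal-marker background readout in transiently transfected HepG2 cells bearing cis-regulated reporter units. Reporter mRNA is measured 24 h after dosing by RT-PCR and capillary electrophoresis, with bidirectional fitting against DMSO.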

Assay [4] is described as follows: ATG_DR4_LXR_CIS: Attagene CIS-FACTORIAL HepG2 Assay for human Liver X Receptor (LXR), DR4 submotif (AID 2282929). The note with it: HepG2 Attagene DR4 cis-reporter, mRNA transcription; actives raise or lower the signal. Summed up: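 Transiently transfected HepG2 liver cells; cis-regulated reporters; 24 h dosing. RT-PCR plus CE read-out of reporter mRNA. DMSO baseline, bidirectional curve fitting.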

For assay [5], the target named is Aryl hydrocarbon receptor (Homo sapiens) (UniProt P35869). Nature of the assay: ATG_Ahr_CIS: Attagene CIS-FACTORIAL HepG2 Assay for human Aryl Hydrocarbon Receptor (Ahr) (AID 2282930). The note with it: HepG2 AhR cis-factorial reporter transcription; actives raise or lower the signal. In outline:
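HepG2 cells transiently transfected with cis-element-driven multiplexed reporter transcription units; endogenous transcription factor activity measured as reporter mRNA 24 h after dosing. RT-PCR, 6-FAM labelling, HpaI digestion, capillary electrophoresis; bidirectional fitting versus DMSO baseline.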

Assay [6] in a line: ATG_AP_1_CIS: Attagene CIS-FACTORIAL HepG2 Assay for human Activator Protein 1 (AP-1) (AID 2282931). The note with it: HepG2 Attagene cis-factorial AP-1 reporter mRNA; actives raise or lower the signal. Summed up: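 We transfected HepG2 cells transiently with a set of cis-regulated reporter transcription units, dosed them for 24 h, and quantified reporter mRNA via RT-PCR and capillary electrophoresis, scoring gain or loss of signal relative to DMSO.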

Assay [7] in a line: ATG_AP_2_CIS: Attagene CIS-FACTORIAL HepG2 Assay for human Activator Protein 2 (AP-2) (AID 2282932). As to conditions: HepG2 AP-2 cis-reporter, Attagene transcription factor profiling; actives raise or lower the signal. Summed up: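 HepG2 cells were transiently transfected with multiple cis-promoter reporter transcription units and dosed for 24 h. Reporter mRNA was measured by RT-PCR with capillary electrophoresis fluorescence; bidirectional fits relative to DMSO baseline.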

Assay [8] in a line: ATG_BRE_CIS: Attagene CIS-FACTORIAL HepG2 Assay for human Bone Morphogenetic Protein (BMP) Response Element (BRE) (AID 2282933). The note with it: HepG2 BMP response element reporter, Attagene transcription factor profiling; actives raise or lower the signal. In outline: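 HepG2 cells transiently transfected with multiplexed cis-element reporter units were dosed with chemical for 24 h. Reporter mRNA was measured by RT-PCR with fluorescent labelling, HpaI digestion and capillary electrophoresis; bidirectional fitting relative to DMSO.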

Assay [9] has as its target Retinoic acid receptor alpha (Homo sapiens) (UniProt P10276). Nature of the assay: ATG_DR5_RAR_CIS: Attagene CIS-FACTORIAL HepG2 Assay for human Retinoic Acid Receptor Alpha (RARE), DR5 submotif (AID 2282934). As to conditions: HepG2 Attagene cis-factorial RARE DR5 reporter, mRNA; actives raise or lower the signal. In outline: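 HepG2 cells transiently transfected with multiplexed reporter units under cis (DR5 RARE) promoters, so endogenous transcription factor activity is measured. After 24 h compound exposure, reporter mRNA is quantified by RT-PCR with fluorescent labelling and capillary electrophoresis; bidirectional fitting versus DMSO.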

Assay [10] is described as follows: ATG_E_Box_CIS: Attagene CIS-FACTORIAL HepG2 Assay for human Enhancer Box (E-box) (AID 2282936). As to conditions: HepG2 E-box cis-reporter transcription, actives raise or lower the signal. In outline: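 HepG2 cells transiently transfected with multiplexed cis-element reporter units sensing endogenous transcription factor activity; 24 h compound exposure. Reporter mRNA measured by RT-PCR, 6-FAM primer extension, HpaI digestion and capillary electrophoresis; bidirectional fit versus DMSO.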

Assay [11] can be described thus: ATG_M_61_CIS: Attagene CIS-FACTORIAL HepG2 Assay for M61 Transcription Factor (Internal Marker) (AID 2282937). The note with it: HepG2 Attagene CIS-FACTORIAL M61 internal marker reporter; actives raise or lower the signal. In outline:
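Multiplexed reporter mRNA assay, HepG2 human hepatoma cells, 24 h treatment. Signal: FAM-labelled, HpaI-digested RT-PCR fragments by CE. Fit: bidirectional, baseline DMSO.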

Assay [12] can be described thus: ATG_EGR_CIS: Attagene CIS-FACTORIAL HepG2 Assay for human Early Growth Response 1 (EGR1) (AID 2282938). As to conditions: HepG2 Attagene CIS-FACTORIAL EGR reporter mRNA; actives raise or lower the signal. In outline:
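Multiplexed cis-reporter system in human hepatoma HepG2 cells, transiently transfected. Cells are dosed for 24 h; reporter transcripts are amplified, fluorescently tagged and sized by capillary electrophoresis, with DMSO as negative control.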

Assay [13] in a line: ATG_M_19_CIS: Attagene CIS-FACTORIAL HepG2 Assay for M19 Transcription Factor (Internal Marker) (AID 2282939). As to conditions: HepG2 Attagene CIS-FACTORIAL M19 internal marker reporter; actives raise or lower the signal. In outline:
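HepG2 cells transiently transfected with cis-regulated multiple reporter transcription units were dosed for 24 h; reporter mRNA was quantified by RT-PCR, 6-FAM primer-extension labelling, HpaI digestion and capillary electrophoresis, with bidirectional fitting against DMSO baseline.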

The nature of assay [14]: ATG_Ets_CIS: Attagene CIS-FACTORIAL HepG2 Assay for human Erythroblast Transformation Specific (ETS) (AID 2282941). The note with it: HepG2 ETS cis-reporter transcription, actives raise or lower the signal. Summed up:
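HepG2 cells transfected with multiple cis-regulated reporter units measuring endogenous ETS-driven transcription, 24 h after dosing. Reporter mRNA quantified by RT-PCR with capillary electrophoresis; bidirectional fit relative to DMSO.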

In assay [15] the target is Hepatocyte nuclear factor 3-beta (Homo sapiens) (UniProt Q9Y261). Briefly: ATG_FoxA2_CIS: Attagene CIS-FACTORIAL HepG2 Assay for human Forkhead box A2 (FOXA2) (AID 2282942). As to conditions: HepG2 cis-reporter transcription factor activity, 24 h; actives raise or lower the signal. In outline: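 Multiplexed cis-element reporter assay in transiently transfected HepG2. Twenty-four hours post-dosing, RNA was reverse-transcribed, amplified, FAM-labelled, HpaI-digested and separated by CE. Activity gain or loss relative to DMSO.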

The nature of assay [16]: ATG_FoxO_CIS: Attagene CIS-FACTORIAL HepG2 Assay for human Forkhead box O (FoxO) (AID 2282943). As to conditions: HepG2 Attagene cis-reporter, FoxO element, mRNA; actives raise or lower the signal. In outline:
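HepG2 cells transiently transfected with cis-promoter-driven multiple reporter transcription units; 24 h after chemical dosing, reporter mRNA quantified by RT-PCR, fluorescent primer extension, HpaI digestion and capillary electrophoresis. Bidirectional fitting versus DMSO baseline.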

The nature of assay [17]: ATG_GATA_CIS: Attagene CIS-FACTORIAL HepG2 Assay for human GATA Binding Protein (AID 2282944). The note with it: HepG2 GATA cis-element reporter, Attagene multiplex mRNA; actives raise or lower the signal. Summed up:
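HepG2 cells transiently transfected with multiplexed cis-element reporter units reflecting endogenous transcription factor activity; reporter mRNA measured after 24 h dosing by RT-PCR, 6-FAM labeling, HpaI digestion and capillary electrophoresis. Bidirectional fitting versus DMSO baseline.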

The nature of assay [18]: ATG_GLI_CIS: Attagene CIS-FACTORIAL HepG2 Assay for human Zinc Finger Protein GLI1 (AID 2282945). The note with it: HepG2, Attagene cis-factorial reporter mRNA, GLI element; actives raise or lower the signal. In outline:
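HepG2 cells transiently transfected with cis-promoter multiplexed reporter units report endogenous transcription factor activity. After 24 h chemical exposure, reporter mRNA was quantified by RT-PCR, 6-FAM labelling, HpaI digestion and capillary electrophoresis, with bidirectional fitting against DMSO.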

The target of assay [19] is Transcription factor E2F1 (Homo sapiens) (UniProt Q01094). Briefly: ATG_E2F_CIS: Attagene CIS-FACTORIAL HepG2 Assay for human E2F Transcription Factor 1 (AID 2282935). As to conditions: HepG2 Attagene cis-reporter, E2F reporter RNA transcripts; actives raise or lower the signal. In outline: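 HepG2 cells transiently transfected with multiplexed cis-element reporter units, dosed for 24 h. Reporter mRNA measured by RT-PCR, 6-FAM primer-extension labeling, HpaI digestion and capillary electrophoresis; bidirectional fit versus DMSO baseline.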

Assay [20] addresses Bile acid receptor (Homo sapiens) (UniProt Q96RI1). Briefly: ATG_IR1_CIS: Attagene CIS-FACTORIAL HepG2 Assay for human Nuclear Receptor Subfamily 1 Group H Member 4 (NR1H4), IR1 submotif (AID 2282946). The note with it: IR1 reporter transcription, actives raise or lower the signal. Summed up: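 Transient MRTU transfection, HepG2; 24 h dosing; RNA → RT-PCR → 6-FAM primer extension → HpaI digest → capillary electrophoresis fluorescence. Gain/loss of signal fitted relative to DMSO.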

Activity calls are given as the source filed them. Rule for the calls: active = hit-call score of the fitted dose curve at least 0.9, where 1 is the maximum; inactive = score below 0.9.

Chain of CCAAT/enhancer-binding protein beta (Homo sapiens) (P17676 whole entry, looked up): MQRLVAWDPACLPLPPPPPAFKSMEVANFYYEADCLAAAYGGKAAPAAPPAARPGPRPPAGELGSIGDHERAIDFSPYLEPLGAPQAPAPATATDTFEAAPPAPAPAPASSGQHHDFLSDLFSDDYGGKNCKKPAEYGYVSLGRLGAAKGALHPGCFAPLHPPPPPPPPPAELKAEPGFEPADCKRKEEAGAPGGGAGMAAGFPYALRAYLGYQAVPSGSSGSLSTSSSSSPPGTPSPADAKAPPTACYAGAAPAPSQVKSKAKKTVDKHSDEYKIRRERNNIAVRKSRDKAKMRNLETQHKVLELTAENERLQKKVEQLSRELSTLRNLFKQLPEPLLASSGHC
Chain of Retinoic acid receptor alpha (Homo sapiens) (P10276 whole entry, looked up): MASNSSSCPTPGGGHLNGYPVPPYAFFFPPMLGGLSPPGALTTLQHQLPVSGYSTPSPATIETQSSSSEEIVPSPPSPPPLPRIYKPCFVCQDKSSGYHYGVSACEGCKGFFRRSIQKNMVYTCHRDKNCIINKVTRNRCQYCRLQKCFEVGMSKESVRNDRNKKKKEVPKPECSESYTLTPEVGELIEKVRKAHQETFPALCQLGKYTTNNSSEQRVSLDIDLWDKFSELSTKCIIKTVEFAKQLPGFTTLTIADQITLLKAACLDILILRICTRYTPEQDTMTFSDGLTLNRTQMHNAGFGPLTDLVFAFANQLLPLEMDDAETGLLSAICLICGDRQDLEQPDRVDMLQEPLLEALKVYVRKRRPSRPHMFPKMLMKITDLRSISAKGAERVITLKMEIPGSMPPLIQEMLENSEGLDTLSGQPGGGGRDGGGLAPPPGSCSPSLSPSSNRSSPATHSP
Chain of Transcription factor E2F1 (Homo sapiens) (Q01094 whole entry, looked up): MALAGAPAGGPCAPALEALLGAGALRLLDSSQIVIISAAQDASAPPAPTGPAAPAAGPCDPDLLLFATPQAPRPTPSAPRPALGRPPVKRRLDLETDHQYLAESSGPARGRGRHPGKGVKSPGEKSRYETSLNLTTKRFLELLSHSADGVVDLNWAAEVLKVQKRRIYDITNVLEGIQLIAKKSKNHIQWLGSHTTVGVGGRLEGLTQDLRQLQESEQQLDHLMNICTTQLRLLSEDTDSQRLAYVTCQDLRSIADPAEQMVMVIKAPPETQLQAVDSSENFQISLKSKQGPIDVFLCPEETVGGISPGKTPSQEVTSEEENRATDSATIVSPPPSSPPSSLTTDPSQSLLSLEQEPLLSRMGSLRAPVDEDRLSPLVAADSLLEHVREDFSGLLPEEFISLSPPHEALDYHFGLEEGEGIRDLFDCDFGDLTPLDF
Chain of Aryl hydrocarbon receptor (Homo sapiens) (P35869 whole entry, looked up): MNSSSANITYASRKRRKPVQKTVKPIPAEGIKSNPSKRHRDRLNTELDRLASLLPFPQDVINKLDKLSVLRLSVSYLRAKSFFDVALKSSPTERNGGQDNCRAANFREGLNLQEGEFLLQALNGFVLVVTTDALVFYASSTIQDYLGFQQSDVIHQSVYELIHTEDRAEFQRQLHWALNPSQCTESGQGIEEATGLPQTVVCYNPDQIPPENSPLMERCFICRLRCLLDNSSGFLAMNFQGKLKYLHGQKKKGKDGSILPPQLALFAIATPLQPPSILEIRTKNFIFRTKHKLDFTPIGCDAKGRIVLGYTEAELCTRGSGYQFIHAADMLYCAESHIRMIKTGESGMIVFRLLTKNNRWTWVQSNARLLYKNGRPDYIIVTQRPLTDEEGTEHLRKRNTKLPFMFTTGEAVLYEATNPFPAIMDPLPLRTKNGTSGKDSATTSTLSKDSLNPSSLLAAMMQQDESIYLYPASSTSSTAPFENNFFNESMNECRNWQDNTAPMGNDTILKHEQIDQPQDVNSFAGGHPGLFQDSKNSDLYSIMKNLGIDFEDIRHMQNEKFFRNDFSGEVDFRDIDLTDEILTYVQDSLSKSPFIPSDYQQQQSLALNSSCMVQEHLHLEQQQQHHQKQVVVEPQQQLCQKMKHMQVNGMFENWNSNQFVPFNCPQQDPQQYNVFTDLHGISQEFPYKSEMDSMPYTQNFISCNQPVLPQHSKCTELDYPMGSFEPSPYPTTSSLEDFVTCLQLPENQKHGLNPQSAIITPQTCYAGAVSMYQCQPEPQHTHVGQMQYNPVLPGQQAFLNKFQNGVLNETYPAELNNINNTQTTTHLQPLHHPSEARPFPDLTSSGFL
Chain of Bile acid receptor (Homo sapiens) (Q96RI1 whole entry, looked up): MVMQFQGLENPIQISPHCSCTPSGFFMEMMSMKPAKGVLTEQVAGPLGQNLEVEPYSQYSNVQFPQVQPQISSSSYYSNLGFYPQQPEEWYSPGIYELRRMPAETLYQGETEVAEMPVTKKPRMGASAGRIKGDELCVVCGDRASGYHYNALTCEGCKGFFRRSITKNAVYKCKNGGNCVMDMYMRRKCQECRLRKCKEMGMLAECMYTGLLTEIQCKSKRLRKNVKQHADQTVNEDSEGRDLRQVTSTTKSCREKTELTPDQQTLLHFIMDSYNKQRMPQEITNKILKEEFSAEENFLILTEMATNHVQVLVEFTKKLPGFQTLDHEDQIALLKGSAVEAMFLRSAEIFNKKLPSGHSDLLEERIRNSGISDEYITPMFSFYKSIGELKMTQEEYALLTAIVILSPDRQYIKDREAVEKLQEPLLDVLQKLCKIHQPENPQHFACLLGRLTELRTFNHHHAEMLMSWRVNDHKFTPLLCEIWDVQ
Chain of Hepatocyte nuclear factor 3-beta (Homo sapiens) (Q9Y261 whole entry, looked up): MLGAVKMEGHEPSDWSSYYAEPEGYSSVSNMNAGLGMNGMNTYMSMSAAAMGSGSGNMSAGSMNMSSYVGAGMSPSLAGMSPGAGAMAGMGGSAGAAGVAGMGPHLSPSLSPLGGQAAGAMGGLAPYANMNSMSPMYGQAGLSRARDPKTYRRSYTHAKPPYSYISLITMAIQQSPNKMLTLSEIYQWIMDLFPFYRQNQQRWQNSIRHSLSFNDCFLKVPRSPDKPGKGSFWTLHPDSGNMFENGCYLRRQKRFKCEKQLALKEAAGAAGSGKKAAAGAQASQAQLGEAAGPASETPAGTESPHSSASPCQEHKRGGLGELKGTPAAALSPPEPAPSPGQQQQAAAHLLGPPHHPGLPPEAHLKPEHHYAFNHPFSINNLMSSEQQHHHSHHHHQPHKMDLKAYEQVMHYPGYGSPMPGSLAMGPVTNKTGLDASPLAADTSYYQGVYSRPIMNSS

For `Nc1c(S(=O)(=O)O)cc(Br)c2c1C(=O)c1ccccc1C2=O`, the compound was classed as inactive in assay [1], in assay [2], in assay [3], in assay [4], in assay [6] and in [7]. For the same compound, the result in assay [8], in assay [9], in assay [10], in [11], in assay [12] and in [13] was inactive. The compound was classed as inactive in [14], in [15], in assay [16], in assay [17] and in [18]. The AC50 in [5] was 9.82 µM (active).

In the case of `CC(C)C[C@H](NC(=O)OCC1c2ccccc2-c2ccccc21)C(=O)O`, the result in [1], in [2], in [3], in assay [4], in assay [5] and in [6] was inactive. The call in assay [7], in assay [8], in assay [9], in assay [19], in assay [11] and in [12] was inactive. Moreover, the outcome in assay [14], in assay [15], in assay [16], in assay [17], in assay [18] and in [20] was inactive.

As to `O=Cc1ccccc1S(=O)(=O)O`, the outcome in assay [1], in [2], in assay [3], in assay [4], in [5] and in assay [6] was inactive. Moreover, the result in assay [7], in [8], in assay [9], in assay [19], in assay [10] and in [12] was inactive. Also, the compound was classed as inactive in assay [13], in [15], in [16], in [17] and in [18].

Take `CCCCCCCCCCCCCC(=O)OCC(O)CO` (centres undefined): the compound was classed as inactive in [1], in assay [2], in assay [3], in assay [4], in assay [5] and in assay [6]. In addition, the compound was called inactive in assay [7], in [8], in [9], in assay [10], in [11] and in assay [12]. Moreover, the result in assay [13], in [14], in assay [15], in assay [16], in assay [17] and in [18] was inactive. Moreover, the result in assay [20] was inactive.

With `CC=Cc1ccc(OCC)c(O)c1`, the outcome in [1], in assay [2], in assay [3], in assay [4], in [6] and in [7] was inactive. In addition, the result in [8], in [9], in assay [19], in [12], in [13] and in assay [14] was inactive. The call in assay [15], in assay [16], in [17] and in assay [18] was inactive. In addition, in assay [5], the AC50 was 11.3 µM (active).

Regarding `CN(C)CCOC(C)(c1ccccc1)c1ccccn1` (centres undefined), the call in assay [1], in assay [2], in assay [3], in [4], in assay [5] and in assay [6] was inactive. The outcome in assay [7], in assay [8], in assay [9], in [19], in assay [10] and in [11] was inactive. Besides, the result in assay [13], in assay [15], in assay [16], in assay [17], in assay [18] and in assay [20] was inactive.

Consider `O=C(O)c1cc(C(=O)O)cc([N+](=O)[O-])c1`, for which the call in assay [1], in [2], in [3], in assay [4], in assay [5] and in assay [6] was inactive. Besides, the outcome in [7], in assay [8], in assay [9], in [19], in assay [11] and in assay [12] was inactive. Further, the compound was called inactive in assay [13], in assay [14], in [15], in [16], in [17] and in assay [18].

As to `O=CCc1ccccc1`, the compound was called inactive in [1], in assay [2], in assay [3], in assay [4], in assay [5] and in assay [6]. Besides, the compound was classed as inactive in assay [7], in assay [8], in assay [9], in assay [10], in assay [11] and in assay [12]. Also, the compound was called inactive in assay [13], in assay [14], in assay [15], in assay [16], in assay [17] and in [18]. In addition, in assay [20], the compound was called inactive.
